From PubChem BioAssay
Values joined by “and” are separate entries in the source; they are usually repeats but may differ in a detail not shown here. Equal entries are not always repeated. Active and inactive are the calls of the source. Unless noted, no rule for the calls is given here.

Experiments:
[1] = system: Wnt5a (protein binding on small-molecule microarray); assay: small molecules binding Wnt5a protein – biophysical, small-molecule microarray, 635/667 nm fluorescence, primary screen (AID 1142); conditions: 635 nm fluorescence, higher = more signal;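 also: fluorescence read at 667 nm with signal to noise per printed feature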
[2] = ATP-based viability of Huh7 replicon cells – cell-based, CellTiter-Glo luminescence, basal, 48 h, cytotoxicity control for HCV replication inhibitor project, primary screen (AID 1143); conditions: higher = more signal, called active from +8 up or from −8 down;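 also: Huh7 hepatoma cells carrying a hepatitis C replication reporter with no stimulus; test concentration not given here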
[3] = Pseudomonas biofilm growth suppression – PAO1 strain, BacTiter-Glo luminescence, LB-PBS, primary screen (AID 1144); conditions: P. aeruginosa PAO1 biofilm, 12 h, higher = more signal
[4] = basal CRE-LacZ reporter activity in PC12 – cell-based, unstimulated, primary screen (AID 1145); conditions: no forskolin, luminescence, 4.5 h, higher = more signal, called active from +8 up or from −8 down
[5] = forskolin-driven CRE-LacZ activity in PC12 – cell-based, CRE-LacZ reporter, forskolin-stimulated, primary screen (AID 1146); conditions: luminescence, 4.5 h, higher = more signal, called active from +8 up or from −8 down;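 also: PC12 cells with 6xCRE LacZ reporter stimulated by forskolin 10 µM; beta-galactosidase reporter signal reflecting CREB driven transcription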
[6] = biological target: Streptavidin (Streptomyces avidinii) (UniProt P22629); assay: compounds binding control protein streptavidin – biophysical, small-molecule microarray, 635/667 nm fluorescence, artefact control for SMM compound annotation, primary screen (AID 1147); conditions: higher = more signal;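 also: signal reflects streptavidin binding to arrayed compounds as a control protein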
[7] = probe aInhba binding on compound microarray – biochemical, small-molecule microarray, 635/667 nm fluorescence, primary screen (AID 1148); conditions: higher = more signal;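 also: score merges 667nm spot fluorescence with signal-to-noise for antibody binding to printed compounds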
Torsin-1A (Homo sapiens) [8] = biological target: Torsin-1A (Homo sapiens) (UniProt O14656); assay: TOR1A wild-type binding on microarray – cell lysate, small-molecule microarray, lysate, 635/667 nm, primary screen (AID 1149); conditions: COS7 hTOR1A-WT lysate, 635 nm fluorescence, higher = more signal
Torsin-1A (Homo sapiens) [9] = biological target: Torsin-1A (Homo sapiens) (UniProt O14656); assay: torsin A mutant lysate binding on microarrays – cell lysate, small-molecule microarray, COS7 lysate, 635/667 nm fluorescence, primary screen (AID 1150); conditions: COS7 hTOR1A mutant lysate, 635 nm fluorescence, higher = more signal;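 also: score pools 667 nm emission and signal to noise measuring lysate protein binding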
[10] = system: Sonic hedgehog protein (Shh); assay: Sonic hedgehog microarray binding compounds – biochemical, small-molecule microarray, 635/667 nm fluorescence, primary screen (AID 1151); conditions: 635 nm fluorescence, higher = more signal;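 also: Shh protein binding to compounds spotted on small-molecule microarray slides; score combines spot fluorescence intensity with signal-to-noise across triplicate slides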

Torsin-1A (Homo sapiens), sequence (O14656 whole entry, looked up): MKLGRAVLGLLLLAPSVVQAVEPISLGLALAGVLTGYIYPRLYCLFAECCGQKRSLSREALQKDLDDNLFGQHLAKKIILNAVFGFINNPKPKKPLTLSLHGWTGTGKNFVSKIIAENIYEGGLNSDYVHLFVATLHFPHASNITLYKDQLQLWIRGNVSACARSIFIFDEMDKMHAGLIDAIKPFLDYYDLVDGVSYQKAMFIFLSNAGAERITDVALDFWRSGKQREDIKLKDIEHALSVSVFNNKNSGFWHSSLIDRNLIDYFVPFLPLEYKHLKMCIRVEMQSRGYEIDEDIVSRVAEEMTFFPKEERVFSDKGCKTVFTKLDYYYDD
Streptavidin (Streptomyces avidinii), sequence (P22629 whole entry, looked up): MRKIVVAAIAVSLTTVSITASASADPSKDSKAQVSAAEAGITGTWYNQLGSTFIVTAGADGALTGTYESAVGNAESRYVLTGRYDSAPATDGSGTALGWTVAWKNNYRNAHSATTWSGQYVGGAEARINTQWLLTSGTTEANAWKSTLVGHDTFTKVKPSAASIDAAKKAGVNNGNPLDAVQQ

Row | SMILES | composite z-score [1] | z-score [2] | z-score [3] | z-score [4] | z-score [5] | composite z-score [6] | composite z-score [7] | composite z-score (Torsin-1A (Homo sapiens) [8]) | composite z-score (Torsin-1A (Homo sapiens) [9]) | composite z-score [10]
1 | CC(=O)OC[C@H]1O[C@H](C#CC(C)(C)C)C=C[C@@H]1OC(C)=O | -0.0516 | 0.13 (inactive) | 0.992 (inactive) | -0.162 (inactive) | 1.35 (inactive) | 1.58 | -0.0331 | 0.835 | -0.392 | 0.953
2 | CC(C)=CCCC(C)=CCON=C1C[C@@H](O)[C@@H](O)[C@@H]2[C@@H]3C(=O)N([C@@H](C)c4ccccc4)C(=O)[C@@H]3CC[C@H]12 | 0.111 | -3.97 (inactive) | 1.09 (inactive) | -0.295 (inactive) | -0.323 (inactive) | 0.0138 | -0.233 | 0.594 | 0.26 | 1.18
3 | C[C@@H]1CC[C@H]2C(=O)N3[C@@H](CC[C@@H](C)[C@@H]3c3ccc(-c4ccco4)cc3)C(=O)N2[C@H]1c1ccc(-c2ccco2)cc1 | 0.178 and 0.544 | 0.234 (inactive) and 0.563 (inactive) | 0.598 (inactive) | -0.165 (inactive) and 0.651 (inactive) | 0.371 (inactive) and -0.248 (inactive) | 1.33 and 2.14 | 0.0006 and 0.0895 | 0.967 and 2.1 | 0.411 and 1.47 | 1.44 and 1.19
4 | Cc1cc2c(nc1C)CCCN2CC(C)ON=C[C@@H](C)[C@H](OCc1ccccc1)C(C)C (stereo not given in full) | -0.0264 | 0.615 (inactive) | 0.461 (inactive) | 0.248 (inactive) | 0.317 (inactive) | -0.254 | -0.016 | -0.209 | 0.22 | 0.513
5 | COC(=O)C1=C(C)N(Cc2ccccc2)C2=C3C(=O)CCC[C@@H]3[C@@](O)(C(=O)OC)C(=O)N2[C@@H]1c1ccccc1 | -0.0849 and 0.288 | -0.5 (inactive) and -1.53 (inactive) | 0.311 (inactive) | 1.65 (inactive) and 1.38 (inactive) | 0.703 (inactive) and -1.7 (inactive) | 0.14 and -0.503 | 0.155 and -0.0762 | 0.555 and -0.0343 | 0.844 and 0.0578 | 0.544 and 0.586
6 | C[N+](C)(C)CCCCCCNC(=O)[C@H]1C[C@H]2C(=O)N[C@@H](CCCC[N+](C)(C)C)C(=O)N2[C@H]1c1cccc(OCCO)c1 | 0.138 and 0.215 | -0.153 (inactive) and 0.0096 (inactive) | -0.454 (inactive) and 0.221 (inactive) | -0.532 (inactive) and -1.09 (inactive) | 0.323 (inactive) and -0.622 (inactive) | -0.621 and 0.0935 | 0.298 and 0.135 | 0.765 and 1.27 | 1.11 and 0.354 | 1.98 and 1.79
7 | C=CC[C@@H](O)c1ccc(O)c(F)c1 | -0.54 and -0.38 | 0.504 (inactive) and -1.51 (inactive) | -0.222 (inactive) | -0.403 (inactive) and 0.0632 (inactive) | 0.347 (inactive) and -1.46 (inactive) | -1.6 and -1.65 | -0.327 and -0.157 | -1.73 and -0.874 | 0.565 and -0.383 | -0.97 and 0.89
8 | C[C@@H](c1ccccc1)N1C(=O)[C@H]2[C@H]3[C@H](O)[C@H](O)CC(=O)[C@@H]3CC[C@H]2C1=O | 0.314 | -0.961 (inactive) | 0.00582 (inactive) | 1.25 (inactive) | 0.488 (inactive) | 0.192 | -0.0791 | 0.712 | 0.113 | 1.04
9 | C=CCN(Cc1ccccc1)C(=O)C1N(C(C)(C)CO)C(=O)C2C(C(=O)O)C3C=CC21O3 (stereo not given) | -0.578 and -0.945 | 0.283 (inactive) and 0.582 (inactive) | 1.51 (inactive) and -1.52 (inactive) | -0.224 (inactive) and -1.57 (inactive) | -0.141 (inactive) and -0.418 (inactive) | -1.56 and -1.49 | -0.231 and -0.213 | -0.396 and -3.85 | -1.19 and -2.15 | -1.17 and -1.73
10 | C[N+](C)(C)CCCCNC(=O)[C@H]1C[C@H]2C(=O)N[C@@H](CCCC[N+](C)(C)C)C(=O)N2[C@H]1c1cccc(OCCO)c1 | 0.949 and 0.646 | -0.0036 (inactive) and -0.177 (inactive) | -0.281 (inactive) and 0.741 (inactive) | -0.667 (inactive) and -0.268 (inactive) | -0.393 (inactive) and -0.441 (inactive) | -0.853 and -0.0338 | -0.025 and 0.0631 | -1.08 and 1.03 | -0.879 and 2.09 | 2.21 and 2.31
11 | COC(=O)C1=C2N(Cc3ccccc3)C(C)=C(C(=O)OC)[C@@H](c3ccccc3)N2C(=O)[C@](O)(C(=O)OC)C1 | -0.0382 and -0.0845 | -0.124 (inactive) and 0.0688 (inactive) | 0.917 (inactive) and -0.22 (inactive) | 2.08 (inactive) and 1.8 (inactive) | -1.03 (inactive) and -0.435 (inactive) | -0.302 and -0.327 | -0.0736 and -0.0895 | 1.04 and 2.21 | 0.42 and 3.89 | 0.71 and 0.673
12 | C=CC[C@@H](O)c1ccc(O)c2ccccc12 | 0.173 and 0.435 | 0.794 (inactive) and -0.721 (inactive) | -0.498 (inactive) and -1.33 (inactive) | 3.25 (inactive) and 2.1 (inactive) | 2.5 (inactive) and 5.93 (inactive) | 0.49 and 0.679 | -0.0553 and -0.141 | 0.261 and 0.0205 | 0.426 and 0.369 | 1.96 and 1.82
13 | C[C@@H]1CC[C@H]2C(=O)O[C@H](CN=[N+]=[N-])CN2[C@H]1c1ccc(Br)cc1 | -0.0328 and -0.216 | -2.85 (inactive) and -0.512 (inactive) | -0.203 (inactive) and -0.277 (inactive) | -0.162 (inactive) and 3.89 (inactive) | -0.177 (inactive) and -0.414 (inactive) | -0.167 and 0.0058 | 0.0232 and -0.154 | 0.225 and 0.372 | 0.455 and 0.101 | 0.286 and -0.196
14 | C#CCN1C(/C=C/c2ccccc2)C(=O)OC[C@H]1c1ccccc1 (stereo not given in full) | 0.161 and 0.111 | -5.93 (inactive) and -0.403 (inactive) | -0.793 (inactive) | 2.48 (inactive) and -0.682 (inactive) | -1.66 (inactive) and -0.836 (inactive) | -0.0296 and -0.175 | -0.0853 and 0.0807 | 0.419 and -0.479 | 0.436 and 0.128 | 0.713 and 1.03
15 | CO[C@@H]1COC(=O)CC=C[C@H](C)[C@@H](NS(=O)(=O)c2ccc(C)cc2)COC(=O)CC=C[C@@H]1C | 0.123 and 0.0913 | -0.142 (inactive) and -0.867 (inactive) | -0.675 (inactive) and -1.19 (inactive) | -0.743 (inactive) and 0.42 (inactive) | -0.881 (inactive) and 0.764 (inactive) | 0.167 and 0.162 | -0.159 and -0.179 | 0.318 and 2.3 | 0.505 and 1.55 | 1.43 and 2.1
